Laboratory results published in paper PMC4336329 (PLoS ONE, 2015).
Hit rate of the full screen: of about 310,000 compounds, about 14,000 (4.5%) showed an effect of 50% or more. The effect is printed as a negative number. This is one part of a sample in which strong results are shown more often than they occur.

The molecules below were run against human ether-à-go-go-related gene (hERG) potassium channel (human, UniProt Q12809) (assay: primary screen, population patch clamp on CHO cells stably expressing hERG; higher = less effect of the substance).
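Further: peak tail current of the secondary pulse compared with the same well before compound.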

human ether-à-go-go-related gene (hERG) potassium channel, sequence (Q12809 whole entry, looked up): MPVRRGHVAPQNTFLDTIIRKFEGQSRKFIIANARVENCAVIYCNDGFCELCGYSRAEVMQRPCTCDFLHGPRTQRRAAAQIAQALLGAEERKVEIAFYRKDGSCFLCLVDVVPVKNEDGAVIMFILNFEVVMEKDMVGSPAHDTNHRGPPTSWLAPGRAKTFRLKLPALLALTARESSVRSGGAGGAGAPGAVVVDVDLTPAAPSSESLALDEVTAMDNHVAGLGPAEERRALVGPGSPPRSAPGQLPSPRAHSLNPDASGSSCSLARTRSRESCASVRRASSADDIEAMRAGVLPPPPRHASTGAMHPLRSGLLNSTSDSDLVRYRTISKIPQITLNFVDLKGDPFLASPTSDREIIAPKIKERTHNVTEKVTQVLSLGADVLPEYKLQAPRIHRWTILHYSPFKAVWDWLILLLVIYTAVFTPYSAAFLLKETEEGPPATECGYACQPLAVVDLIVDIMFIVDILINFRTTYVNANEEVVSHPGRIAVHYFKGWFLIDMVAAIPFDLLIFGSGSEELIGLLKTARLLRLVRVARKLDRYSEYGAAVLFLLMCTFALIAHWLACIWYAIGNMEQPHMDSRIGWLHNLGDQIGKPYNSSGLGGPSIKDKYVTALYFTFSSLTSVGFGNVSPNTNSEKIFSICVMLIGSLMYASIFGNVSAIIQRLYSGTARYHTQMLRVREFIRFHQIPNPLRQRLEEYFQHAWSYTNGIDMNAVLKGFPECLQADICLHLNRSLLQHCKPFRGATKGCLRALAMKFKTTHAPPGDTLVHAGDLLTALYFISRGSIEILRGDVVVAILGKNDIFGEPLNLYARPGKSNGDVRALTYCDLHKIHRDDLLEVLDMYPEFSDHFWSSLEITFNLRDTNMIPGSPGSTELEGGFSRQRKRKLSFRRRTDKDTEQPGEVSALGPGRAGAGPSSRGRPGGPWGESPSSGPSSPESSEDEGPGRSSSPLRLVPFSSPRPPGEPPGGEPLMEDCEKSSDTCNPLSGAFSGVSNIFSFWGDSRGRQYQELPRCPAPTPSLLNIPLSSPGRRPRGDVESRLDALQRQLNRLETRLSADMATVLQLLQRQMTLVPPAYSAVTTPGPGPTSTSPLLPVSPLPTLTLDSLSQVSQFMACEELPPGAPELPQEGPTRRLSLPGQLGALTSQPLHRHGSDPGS

Compound | hERG current change (%, negative = inhibition) at 10uM [%]
CC(C)Nc1nnc(SCC(=O)Nc2ccc3c(c2)C(=O)c2ccccc2C3=O)s1 | -2.55
CC1=CC(=O)c2c(O)ccc(O)c2C1=O | -42.6
CCOC(=O)Cn1c(=N)n(Cc2ccccc2F)c2ccccc21.Cl | -28.3
COc1ccccc1NC(=O)c1cnc(SC)nc1 | 19.2
Cc1ccc(C(C)(C)C)cc1S(=O)(=O)Nc1nc2ccccc2nc1Cl | -33.6
C=CC[N+]1(CC#Cc2ccccc2)CCCC1.[Br-] | 18.4
Cc1nnc2ccc(-c3cccc(NC(=O)c4ccc(Cl)nc4)c3)nn12 | -56.7
c1cncc(-c2nc(N3CCCCCC3)c3ccccc3n2)c1 | -92.9
C/C(=C1/SC(N2CCOCC2)=NC1=O)c1ccc(Br)cc1 | 14.8
O=S(=O)(CCc1nc2ccccc2o1)c1ccc(Cl)c(Cl)c1 | 13.4
O=C(NCCCN1CCc2ccccc2C1)C1CCN(S(=O)(=O)N2CCC3(CC2)OCCO3)CC1 | -12.4
O=C(CSc1nc(-c2ccccc2)cc(=O)[nH]1)N1CCOCC1 | 5.84
Cc1cc(=O)n2nc(N3CCC(C(=O)NCc4cccnc4)CC3)sc2n1 | 7.16
CN1C(=O)OC(C)(CCc2ccccc2)C1(C)O (stereo not drawn) | 11.5
CCN(CC#CCC1(O)c2ccccc2-c2ccccc21)C(C)C | -9.99
CCOC(=O)C(C)Sc1nnc(Cc2cc(=O)[nH]c(=O)[nH]2)n1-c1ccc(Cl)cc1 (stereo not drawn) | 2.15
COc1cc(/C=N\Nc2nc3ccccc3[nH]2)cc(OC)c1OC | -19.8
CCN(C(=O)CSc1nc(-c2cccs2)nc2ccccc12)C1CCS(=O)(=O)C1 (stereo not drawn) | -95.6
COc1ccccc1N1CCN(CCN2C(=O)CC(=C3c4ccccc4-c4ccccc43)C2=O)CC1.Cl | 0.408
Cc1cc(C[n+]2ncsc2N)c2ncccc2c1.[Br-] | -33.8
O=C(Nc1cccc2ccccc12)c1cccc([N+](=O)[O-])c1 | 11.6

Compound | hERG current change (%, negative = inhibition) at 10uM [%]
CCOC(=O)c1cnc(SCC(=O)Nc2nc(C)c(C)s2)nc1N | -61.9
Cc1ccc(Cn2c(=N)n(CC(O)COc3ccccc3)c3ccccc32)cc1.Cl (stereo not drawn) | -68.9
N#Cc1cc(-c2ccccc2)nc(N2CCNCC2)n1 | -11.3
CCOC(=O)Cn1c2c(c(=N)c3ccccc31)CCC2.Cl | 4.06
COc1ccc(Cn2c(C)nc([N+](=O)[O-])c2SCC(=O)O)cc1[N+](=O)[O-] | 16.5
CN1C(=O)CN=C(c2ccc(Cl)cc2)c2cc(Cl)ccc21 | -33.8
COc1ccc(S(=O)(=O)N2CCOCC2)cc1C(=O)Nc1cc(C)on1 | 2.19
Cn1c(NCc2ccccc2)nc2c1c(=O)n(Cc1ccc(Br)cc1)c(=O)n2C | 4.56
O=C(NCCc1ccco1)c1nn(Cc2ccccc2)c(=O)c2ccccc12 | 10.3
Cc1cccc(OCC(O)Cn2c(N3CCCCC3)nc3c2c(=O)[nH]c(=O)n3C)c1 (stereo not drawn) | 13
COc1ccc(/C=N/NC(=S)Nc2ccccc2)cc1COc1ccc(Br)cc1 | -1.6
COc1cccc(Cn2cc(C)cc(NC(=O)NCc3ccccc3)c2=O)c1 | 11.9
CCOc1cc(/C=N/NC(=O)c2cccnc2)ccc1OCC(=O)N(C)C | 19.3
Cc1cccc(OCCn2c(=O)sc3ccccc32)c1 | -3.38
CCN1CCN(c2ccc([N+](=O)[O-])cc2C(=O)OC)CC1 | -63.7
O=[N+]([O-])c1ccc(N2CCN(c3ccccc3O)CC2)c(Cl)c1 | 9.9
CCOC(=O)c1c2c3c(cccc3[nH]c1=O)C(=O)c1ccccc1-2 | 17.6
O=c1[nH]c2ccc(S(=O)(=O)N3CCN(C4CCCCC4)CC3)cc2[nH]c1=O | 0.776
N=c1c(C(=O)NCC2CCCO2)cc2c(=O)n3ccccc3nc2n1Cc1ccc(F)cc1 (stereo not drawn) | -80
N#Cc1ccccc1Oc1ccccc1C=O | -16.8
CC(C)(C)c1nc2ccc(NS(=O)(=O)c3ccc(F)c(F)c3F)cc2[nH]1 | 10.6

Compound | hERG current change (%, negative = inhibition) at 10uM [%]
O=C(NC1CCN(Cc2ccccc2)CC1)c1ccc2c(c1)OCCCO2 | -37.1
CCOc1cc(S(=O)(=O)NCC2CCCO2)ccc1F (stereo not drawn) | 13.8
N/C(=N\O)c1ccc(Oc2ccccc2Cl)c([N+](=O)[O-])c1 | -9.72
O=C(/C=C\c1ccccc1)NCC(=O)N/N=C/c1ccc(O)cc1O | 9.48
O=C(CNC(=O)c1ccccc1)NCC(=O)OCc1ccc(Cl)cc1 | -29.3
O=C(N[C@@H]1CCC(=O)N(CC[C@H](Sc2ccccc2)c2ccccc2)CC1)OCc1ccccc1 | -24
Cc1cc(C)c(C#N)c(Nc2ccccc2C)n1 | 12.4
CCOC(=O)C1C(=O)C=C(c2ccc(Br)cc2)CC1c1ccco1 (stereo not drawn) | -23.2
Cc1ccc(-c2cc(C(=O)N3CCN(C(=O)c4ccco4)CC3)[nH]n2)cc1C | 5.83
Cc1ccc(-c2cc([C@H]3[C@@H]4C=CCC[C@@]4(C)C(=O)N3Cc3ccccc3)ccc2F)cc1 | 8.75
COC(=O)CN(c1ccccc1)S(=O)(=O)c1ccccc1 | 4.04
Cc1cc2cc(C#N)c(SCC(=O)Nc3nonc3C)nc2cc1C | -0.0959
CCCS(=O)(=O)N1CCCC(C(=O)NCCN2CCC(Cc3ccccc3)CC2)C1 (stereo not drawn) | -58.2
CCN(CC)S(=O)(=O)c1ccc(N2CCN(c3ccccc3O)CC2)nc1 | -52.8
O=C(CNCC1CCCO1)Nc1ccccc1N1CCCCCC1.O=C(O)C(=O)O (stereo not drawn) | -6.51
Cn1cnc([N+](=O)[O-])c1SCC(O)CCl (stereo not drawn) | 15.9
O=C1C=C(c2cccc(CO)c2)C[C@@H](c2ccc(Cl)cc2)C1 | -54.5
O=C(Nc1ccccc1)/C(=C\c1cccs1)NC(=O)c1ccccc1 | 9.9
O=c1cc(-c2ccncc2)oc2c1ccc1ccccc12 | -4.57
CCN(CC(=O)NCc1cccs1)C(=O)c1ccc(S(=O)(=O)Nc2ccccc2)cc1 | -15.6
Cc1ccc(OC(C)C(=O)N2CC(=O)Nc3ccccc32)c(C)c1 (stereo not drawn) | 2.56

Compound | hERG current change (%, negative = inhibition) at 10uM [%]
O=C(c1ccc(Cl)cc1)C1CCCN(C(=O)/C=C/c2ccccn2)C1 (stereo not drawn) | -51.9
O=C(c1ccncc1)N1CCN(C(=O)c2ccncc2)CC1 | 12
CCN(CC(=O)NCc1ccc(Cl)cc1)C(=O)CCC(=O)c1ccc(F)cc1 | -61.9
COc1ccc(S(=O)(=O)NCc2ccncc2)cc1NC(=O)c1ccccc1F | 18.7
O=C(Nc1nccs1)C1CCN(S(=O)(=O)c2ccccc2)CC1 | -14.1
COc1ccc(OC)c(C2=NOC(C(=O)NCc3cccnc3)C2)c1 (stereo not drawn) | -62
Nc1cc(=O)[nH]c(=O)n1-c1cccc(F)c1 | 18.4
COc1ccc(-n2c(C)c(C)c3c(NCCCN(C)C)ncnc32)cc1 | -53.1
O=S(=O)(c1ccc(Cl)cc1)N1CCN(c2ccccn2)CC1 | -4.62
O=C(C1CCCN(Cc2ccccc2[N+](=O)[O-])C1)N1CCCC1.O=C(O)C(=O)O (stereo not drawn) | 11.4
CCCCc1ncc(CN2CCC(n3nccc3NC(=O)c3ccccc3Cl)CC2)[nH]1 | -40.3
NC[C@H]1O[C@H](O[C@H]2[C@H](O)[C@@H](O[C@H]3O[C@H](CO)[C@@H](O)[C@H](N)[C@H]3O)[C@H](N)C[C@@H]2N)[C@H](N)C[C@@H]1O.O=S(=O)(O)O | 4.47
O=C1OC2(CCCCC2)OC(=O)C1=CNc1nccs1 | 3.3
Fc1ccc(N2CCN(Cc3cc4c(cc3Br)OCO4)CC2)cc1 | 7.74
CC(=O)c1ccc(-c2ccc(C(=O)N3CCN(c4ccc(F)cc4)CC3)o2)cc1 | -16.7
CCOc1cc(N2CCOCC2)c(OCC)cc1NC(=O)CN1CCC(Cc2ccccc2)CC1 | -3.67
Cc1cccc(NC(=O)c2cc(NC(=O)c3ccco3)ccc2Cl)n1 | -29.1
CCOC(=O)C1=C(c2ccccc2)NC(SCC(=O)NC2CCCCC2)=C(C#N)C1c1ccco1 (stereo not drawn) | -1.35
COc1ccc(-n2ncc3c2CC(C)(C)CC3NC(=O)C2=CC(=O)CC(C)(C)O2)cc1 (stereo not drawn) | -68.3
O=C1CC(c2ccc(F)cc2)CC(O)=C1C=NCCN1CCN(C(=O)Nc2ccccc2)CC1 (stereo not drawn) | -67.8
Cc1nc(C)n(CCNC(=O)c2ccco2)n1 | 27
